Results on ten molecules are retold here after PubChem BioAssay (NCI).

Test [1] in a line: NCI Yeast Anticancer Drug Screen. Data for the rad50 strain (AID 155).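 Note: 0% = growth of vehicle-only cultures of the same strain.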 The settings on record: S. cerevisiae rad50 strain growth inhibition, stronger effect = higher value. The procedure, abridged: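 Cells are treated with compound, grown, and their growth is then scored against vehicle-only cultures of the same repair-deficient yeast strain.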
Test [2] can be described thus: NCI Yeast Anticancer Drug Screen. Data for the mec2-1 strain (AID 157). The following applies: S. cerevisiae mec2-1 strain, stronger effect = higher value. An outline of the steps:
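mec2-1 yeast strain, carrying an alteration in DNA damage repair or cell cycle control, was exposed to compounds; growth inhibition was measured relative to vehicle-treated controls.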

Test [3] is described as follows: NCI Yeast Anticancer Drug Screen. Data for the sgs1 mgt1 strain (AID 161).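 Note: 0% = growth of cultures given vehicle only.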 The following applies: S. cerevisiae sgs1 mgt1 strain, stronger effect = higher value. An outline of the steps: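 Compounds are added to genetically altered yeast, and growth is compared with cultures given vehicle alone to give percent inhibition.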
Test [4] can be described thus: NCI Yeast Anticancer Drug Screen. Data for the cln2 rad14 strain (AID 165).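 Note: 0% = growth equal to vehicle treated cultures.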 The settings on record: S. cerevisiae cln2 rad14 strain, stronger effect = higher value. The procedure, abridged: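 Yeast carrying cln2 and rad14 alterations (cell cycle control and DNA damage repair) were exposed to compounds. Growth inhibition was measured against vehicle-treated controls.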
A short description of test [5]: NCI Yeast Anticancer Drug Screen. Data for the bub3 strain (AID 167). The following applies: S. cerevisiae bub3 mutant strain, stronger effect = higher value. An outline of the steps: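 Part of a panel of yeast mutants defective in DNA damage repair or cell cycle regulation. Each strain is grown with compound, and inhibition is calculated relative to solvent-treated cultures.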

A short description of test [6]: NCI Yeast Anticancer Drug Screen. Data for the mlh1 rad18 strain (AID 175). The following applies: S. cerevisiae mlh1 rad18 strain growth inhibition, stronger effect = higher value. The procedure, abridged:
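Growth inhibition of the yeast strain was measured after compound exposure and expressed relative to vehicle-treated controls. The strain carries defined defects in DNA damage repair.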

Where [7] appears, read: at 5.0 µM (retest, dose inferred, filed as 0.5).
Setting [8] is: at 50.0 µM (retest, dose inferred, filed as 5.0).

About 79,000 compounds went through this panel and 15% of them were active in at least one assay; those are over-represented in the sample as a whole. A number with no mark means an inactive call. Calls of active or inactive are those of the source. Cut-off read from the data, not from the text of the source: active = growth inhibition above about 70%; inactive = the rest.

For the molecule `CCOC(=O)CC(N)CC(=O)OCC`, the growth inhibition is -142% in test [1] (setting [7]); -157% in test [1] (setting [8]); 94.8% (active) in test [1] (at 50.0 µM); -47% in test [2] (setting [7]); -49% in test [2] (setting [8]); 39.1% in test [2] (at 50.0 µM). For the same molecule, the growth inhibition in test [3] (setting [7]) was -56%; in test [3] (setting [8]), -64%; in test [3] (at 50.0 µM) it was -1.35%; in test [4] (setting [7]), -53%; in test [4] (setting [8]) it was -53%; in test [4] (at 50.0 µM), -4.7%. Also, the growth inhibition is -67% in test [5] (setting [7]); -79% in test [5] (setting [8]); 75.2% (active) in test [5] (at 50.0 µM); -110% in test [6] (setting [7]); -113% in test [6] (setting [8]); 44.5% in test [6] (at 50.0 µM).
Turning to `CC1C(=O)C(C)C(c2ccccc2)N(C)C1c1ccccc1` (stereo not given), the growth inhibition in test [1] (setting [7]) was 81% (active); in test [1] (setting [8]), 98% (active); in test [1] (at 50.0 µM) it was 99% (active); in test [2] (setting [7]), 42%; in test [2] (setting [8]) it was 99% (active); in test [2] (at 50.0 µM), 99.1% (active). The growth inhibition in test [3] (setting [7]) was 81% (active); in test [3] (setting [8]), 98% (active); in test [3] (at 50.0 µM) it was 99.3% (active); in test [4] (setting [7]), 31%; in test [4] (setting [8]) it was 98% (active); in test [4] (at 50.0 µM) it was 99% (active). For the same molecule, the growth inhibition in test [5] (setting [7]) was 42%; in test [5] (setting [8]) it was 95% (active); in test [5] (at 50.0 µM), 99.4% (active); in test [6] (setting [7]) it was 63%; in test [6] (setting [8]) it was 98% (active); in test [6] (at 50.0 µM) it was 99.1% (active).
On to `COc1ccccc1/C=C1\C=Cc2ccccc21`, for which the growth inhibition in test [1] (setting [7]) is -3%; in test [1] (setting [8]), 6%; in test [1] (at 50.0 µM) it was 31.9%; in test [2] (setting [7]), 0%; in test [2] (setting [8]), -1%; in test [2] (at 50.0 µM) it was 49.5%. In addition, the growth inhibition was -4% in test [3] (setting [7]); 8% in test [3] (setting [8]); 44.2% in test [3] (at 50.0 µM); -1% in test [4] (setting [7]); -14% in test [4] (setting [8]); 26.2% in test [4] (at 50.0 µM). The growth inhibition is 3% in test [5] (setting [7]); -1% in test [5] (setting [8]); 78% (active) in test [5] (at 50.0 µM); -3% in test [6] (setting [7]); 7% in test [6] (setting [8]); 70.4% (active) in test [6] (at 50.0 µM).
Regarding `Cn1c(Sc2ccc(-c3cccnc3)n2C)ccc1-c1cccnc1`, the growth inhibition in test [1] (setting [7]) is 11%; in test [1] (setting [8]) it was 91% (active); in test [1] (at 50.0 µM), 97.8% (active); in test [2] (setting [7]), -12%; in test [2] (setting [8]) it was 92% (active); in test [2] (at 50.0 µM), 98.7% (active). Moreover, the growth inhibition in test [3] (setting [7]) was -7%; in test [3] (setting [8]) it was 97% (active); in test [3] (at 50.0 µM), 97.5% (active); in test [4] (setting [7]) it was -15%; in test [4] (setting [8]), 77% (active); in test [4] (at 50.0 µM), 98.1% (active). In addition, the growth inhibition is -19% in test [5] (setting [7]); 96% (active) in test [5] (setting [8]); 97.8% (active) in test [5] (at 50.0 µM); -5% in test [6] (setting [7]); 95% (active) in test [6] (setting [8]); 97.3% (active) in test [6] (at 50.0 µM).
As for `O=Nc1c(NO)c2ccccc2c2ccccc12`, the growth inhibition in test [1] (setting [7]) was 5%; in test [1] (setting [8]), 96% (active); in test [1] (at 50.0 µM) it was 99.1% (active); in test [2] (setting [7]), -2%; in test [2] (setting [8]), 91% (active); in test [2] (at 50.0 µM) it was 96.2% (active). Moreover, the growth inhibition is -8% in test [3] (setting [7]); 93% (active) in test [3] (setting [8]); 97.8% (active) in test [3] (at 50.0 µM); 2% in test [4] (setting [7]); 82% (active) in test [4] (setting [8]); 85.8% (active) in test [4] (at 50.0 µM). In addition, the growth inhibition in test [5] (setting [7]) is -9%; in test [5] (setting [8]), 95% (active); in test [5] (at 50.0 µM), 98.2% (active); in test [6] (setting [7]), 20%; in test [6] (setting [8]), 95% (active); in test [6] (at 50.0 µM), 98.2% (active).
For `S=C(Nc1ccccc1)SCc1ccc(Cl)cc1`, the growth inhibition in test [1] (setting [7]) is 1%; in test [1] (setting [8]), 96% (active); in test [1] (at 50.0 µM) it was 90.6% (active); in test [2] (setting [7]), -6%; in test [2] (setting [8]) it was 98% (active); in test [2] (at 50.0 µM), 67.2%. The growth inhibition was 1% in test [3] (setting [7]); 96% (active) in test [3] (setting [8]); 84.7% (active) in test [3] (at 50.0 µM); -6% in test [4] (setting [7]); 96% (active) in test [4] (setting [8]); 38.5% in test [4] (at 50.0 µM). Further, the growth inhibition in test [5] (setting [7]) was -5%; in test [5] (setting [8]), 97% (active); in test [5] (at 50.0 µM), 86.4% (active); in test [6] (setting [7]), -7%; in test [6] (setting [8]) it was 97% (active); in test [6] (at 50.0 µM), 85.5% (active).
For `Cc1ccc(S(=O)(=O)N2CCN(C)CC2)cc1`, the growth inhibition in test [1] (setting [7]) is -1%; in test [1] (setting [8]), 12%; in test [1] (at 50.0 µM), 19.4%; in test [2] (setting [7]), -5%; in test [2] (setting [8]) it was 26%; in test [2] (at 50.0 µM), 4.45%. In addition, the growth inhibition was 4% in test [3] (setting [7]); 31% in test [3] (setting [8]); 5.5% in test [3] (at 50.0 µM); 1% in test [4] (setting [7]); 16% in test [4] (setting [8]); -0.55% in test [4] (at 50.0 µM). Further, the growth inhibition in test [5] (setting [7]) is 1%; in test [5] (setting [8]), 39%; in test [5] (at 50.0 µM), 40.5%; in test [6] (setting [7]), 13%; in test [6] (setting [8]), 49%; in test [6] (at 50.0 µM), 11.6%.
Regarding `COc1ccc(N2C(=O)C(=O)C(C(C)=O)C2=O)cc1` (stereo not given), the growth inhibition in test [1] (setting [7]) was -1%; in test [1] (setting [8]), 0%; in test [1] (at 50.0 µM), 99.2% (active); in test [2] (setting [7]), -2%; in test [2] (setting [8]) it was 6%; in test [2] (at 50.0 µM), 99.3% (active). Besides, the growth inhibition in test [3] (setting [7]) was 1%; in test [3] (setting [8]), 2%; in test [3] (at 50.0 µM), 99.4% (active); in test [4] (setting [7]), -4%; in test [4] (setting [8]), 7%; in test [4] (at 50.0 µM) it was 99% (active). The growth inhibition was 1% in test [5] (setting [7]); 3% in test [5] (setting [8]); 99.3% (active) in test [5] (at 50.0 µM); -8% in test [6] (setting [7]); 4% in test [6] (setting [8]); 99.2% (active) in test [6] (at 50.0 µM).
For `C=CCCCN1C(=O)C2C3c4ccccc4C(C=O)(c4ccccc43)C2C1=O` (stereo not given), the growth inhibition in test [1] (setting [7]) was 29%; in test [1] (setting [8]), 25%; in test [1] (at 50.0 µM), 32.1%; in test [2] (setting [7]), 8%; in test [2] (setting [8]), 20%; in test [2] (at 50.0 µM), 30.7%. Besides, the growth inhibition in test [3] (setting [7]) was 0%; in test [3] (setting [8]), 23%; in test [3] (at 50.0 µM) it was 27.9%; in test [4] (setting [7]) it was 16%; in test [4] (setting [8]), 12%; in test [4] (at 50.0 µM), 29.6%. In addition, the growth inhibition in test [5] (setting [7]) is 26%; in test [5] (setting [8]), 17%; in test [5] (at 50.0 µM), 4.65%; in test [6] (setting [7]), 27%; in test [6] (setting [8]), 35%; in test [6] (at 50.0 µM) it was 3.25%.
On to `CCN(CC)CCCCCCNc1cc(Cl)cc2cccnc12`, for which the growth inhibition in test [1] (setting [7]) was 18%; in test [1] (setting [8]) it was 71% (active); in test [1] (at 50.0 µM) it was 91.6% (active); in test [2] (setting [7]), 14%; in test [2] (setting [8]) it was 64%; in test [2] (at 50.0 µM) it was 89.9% (active). For the same molecule, the growth inhibition in test [3] (setting [7]) was 28%; in test [3] (setting [8]) it was 94% (active); in test [3] (at 50.0 µM) it was 97.5% (active); in test [4] (setting [7]), 26%; in test [4] (setting [8]), 68%; in test [4] (at 50.0 µM), 97% (active). Further, the growth inhibition in test [5] (setting [7]) is 42%; in test [5] (setting [8]), 79% (active); in test [5] (at 50.0 µM), 85.4% (active); in test [6] (setting [7]) it was 27%; in test [6] (setting [8]), 84% (active); in test [6] (at 50.0 µM), 97.5% (active).
